# Tests used:
# Assay in all cases: DAPPL (digital affinity profiling via proximity ligation, sequencing); 10 mM Tris-HCl pH 7.5, 50 mM NaCl, 1 mM DTT, 4% glycerol, room temperature, 30 min; GST-TFs on glutathione beads, 16-mer random dsDNA library, 0.1% formaldehyde crosslink after washing; high values mean tight binding
# FLI1 = target: T1, FLI1 (Homo sapiens, UniProt Q01543 1-452); details: protein: recombinant; tags: N-terminal GST; dsDNA, one strand shown
# T1 sequence: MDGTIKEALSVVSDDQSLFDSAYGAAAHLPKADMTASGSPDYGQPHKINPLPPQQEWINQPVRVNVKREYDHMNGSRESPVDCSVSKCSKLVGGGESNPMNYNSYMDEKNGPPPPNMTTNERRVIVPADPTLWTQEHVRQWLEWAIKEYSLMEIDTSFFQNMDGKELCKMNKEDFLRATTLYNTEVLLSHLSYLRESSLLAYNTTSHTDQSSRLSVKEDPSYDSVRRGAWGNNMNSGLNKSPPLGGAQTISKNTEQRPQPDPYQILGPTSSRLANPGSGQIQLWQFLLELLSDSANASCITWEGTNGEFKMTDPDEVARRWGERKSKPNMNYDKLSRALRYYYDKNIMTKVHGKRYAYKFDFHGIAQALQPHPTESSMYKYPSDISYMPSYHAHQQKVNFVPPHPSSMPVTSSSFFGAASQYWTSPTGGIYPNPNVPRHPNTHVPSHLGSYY
# Outline: (§1)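 Sequencing on an Illumina NextSeq500 followed washing, crosslinking with 0.1% formaldehyde, proximity ligation (BsaI/T4 ligase, 1 h, 37 °C) and PCR amplification of pools that had been incubated for 30 min at room temperature with 200 nmole of a random double-stranded 16-mer DNA library in Tris/NaCl/DTT/glycerol buffer. Each pool held DNA-barcoded human transcription factors, expressed in yeast as GST fusions and captured on glutathione beads, plus a tag-only sample. Binding signal is a hexamer's read frequency for a factor divided by its frequency in the tag-only sample.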
# ELK1 = target: T2, ELK1 (Homo sapiens, UniProt P19419 1-428); details: protein: recombinant; tags: N-terminal GST; dsDNA, one strand shown
# T2 sequence: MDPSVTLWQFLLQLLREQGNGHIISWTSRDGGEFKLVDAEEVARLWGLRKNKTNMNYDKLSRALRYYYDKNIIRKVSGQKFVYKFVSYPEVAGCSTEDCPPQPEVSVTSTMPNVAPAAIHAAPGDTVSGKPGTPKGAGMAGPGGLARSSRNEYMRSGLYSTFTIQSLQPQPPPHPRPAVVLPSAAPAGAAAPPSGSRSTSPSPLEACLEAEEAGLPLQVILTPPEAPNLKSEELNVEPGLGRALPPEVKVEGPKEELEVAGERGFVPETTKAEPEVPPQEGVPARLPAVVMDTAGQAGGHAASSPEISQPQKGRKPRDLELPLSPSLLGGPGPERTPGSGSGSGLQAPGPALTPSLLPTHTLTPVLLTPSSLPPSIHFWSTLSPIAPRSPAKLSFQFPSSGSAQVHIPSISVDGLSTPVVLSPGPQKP
# Outline: as §1
# GABPA = target: T3, GABPA (Homo sapiens, UniProt Q06546 1-454); details: protein: recombinant; tags: N-terminal GST; dsDNA, one strand shown
# T3 sequence: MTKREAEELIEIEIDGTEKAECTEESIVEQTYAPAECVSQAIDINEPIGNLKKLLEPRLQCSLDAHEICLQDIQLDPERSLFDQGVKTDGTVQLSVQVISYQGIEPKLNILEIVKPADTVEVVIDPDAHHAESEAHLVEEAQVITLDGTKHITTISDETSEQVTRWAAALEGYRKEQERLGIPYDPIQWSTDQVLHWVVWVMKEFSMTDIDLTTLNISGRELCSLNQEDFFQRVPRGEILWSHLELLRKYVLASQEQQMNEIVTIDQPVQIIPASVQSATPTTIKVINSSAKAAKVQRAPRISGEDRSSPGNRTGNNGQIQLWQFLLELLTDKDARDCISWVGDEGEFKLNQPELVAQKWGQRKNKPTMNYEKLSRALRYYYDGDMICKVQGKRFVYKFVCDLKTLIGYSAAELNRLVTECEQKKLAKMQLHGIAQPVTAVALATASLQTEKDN
# Outline: as §1
# ERG = target: T4, ERG (Homo sapiens, UniProt P11308 1-479); details: protein: recombinant; tags: N-terminal GST; dsDNA, one strand shown
# T4 sequence: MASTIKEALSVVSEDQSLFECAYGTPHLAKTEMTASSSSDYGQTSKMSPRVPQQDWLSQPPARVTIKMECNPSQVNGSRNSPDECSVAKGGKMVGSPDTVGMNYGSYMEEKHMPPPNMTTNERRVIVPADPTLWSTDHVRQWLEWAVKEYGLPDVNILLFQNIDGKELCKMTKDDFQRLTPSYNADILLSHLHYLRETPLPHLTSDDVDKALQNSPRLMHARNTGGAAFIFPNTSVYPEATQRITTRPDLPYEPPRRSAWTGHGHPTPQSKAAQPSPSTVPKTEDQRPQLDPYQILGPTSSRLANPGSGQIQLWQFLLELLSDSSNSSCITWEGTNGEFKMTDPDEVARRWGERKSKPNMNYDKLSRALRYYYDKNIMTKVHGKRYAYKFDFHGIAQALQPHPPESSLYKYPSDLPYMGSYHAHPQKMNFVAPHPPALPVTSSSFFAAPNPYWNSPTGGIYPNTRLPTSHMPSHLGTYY
# Outline: as §1
# ELF1 = ELF1 (Homo sapiens, UniProt P32519 1-619); details: protein: recombinant; tags: N-terminal GST; dsDNA, one strand shown
# Outline: as §1
# EHF = target: T5, EHF (Homo sapiens, UniProt Q9NZC4 1-300); details: protein: recombinant; tags: N-terminal GST; dsDNA, one strand shown
# T5 sequence: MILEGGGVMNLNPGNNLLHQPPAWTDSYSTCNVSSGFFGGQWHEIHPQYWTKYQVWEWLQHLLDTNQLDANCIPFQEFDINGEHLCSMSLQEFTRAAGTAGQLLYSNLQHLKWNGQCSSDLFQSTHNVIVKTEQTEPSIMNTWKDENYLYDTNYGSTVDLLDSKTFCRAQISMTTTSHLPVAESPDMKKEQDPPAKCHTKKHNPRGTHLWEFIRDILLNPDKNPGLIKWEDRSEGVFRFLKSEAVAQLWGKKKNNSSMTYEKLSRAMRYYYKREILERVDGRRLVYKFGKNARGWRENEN
# Outline: as §1
# SPI1 = SPI1 (Homo sapiens, UniProt P17947 1-270); details: protein: recombinant; tags: N-terminal GST; dsDNA, one strand shown
# Outline: as §1
# SPIB = SPIB (Homo sapiens, UniProt Q01892 1-262); details: protein: recombinant; tags: N-terminal GST; dsDNA, one strand shown
# Outline: as §1
# ELK3 = target: T6, ELK3 (Homo sapiens, UniProt P41970 1-407); details: protein: recombinant; tags: N-terminal GST; dsDNA, one strand shown
# T6 sequence: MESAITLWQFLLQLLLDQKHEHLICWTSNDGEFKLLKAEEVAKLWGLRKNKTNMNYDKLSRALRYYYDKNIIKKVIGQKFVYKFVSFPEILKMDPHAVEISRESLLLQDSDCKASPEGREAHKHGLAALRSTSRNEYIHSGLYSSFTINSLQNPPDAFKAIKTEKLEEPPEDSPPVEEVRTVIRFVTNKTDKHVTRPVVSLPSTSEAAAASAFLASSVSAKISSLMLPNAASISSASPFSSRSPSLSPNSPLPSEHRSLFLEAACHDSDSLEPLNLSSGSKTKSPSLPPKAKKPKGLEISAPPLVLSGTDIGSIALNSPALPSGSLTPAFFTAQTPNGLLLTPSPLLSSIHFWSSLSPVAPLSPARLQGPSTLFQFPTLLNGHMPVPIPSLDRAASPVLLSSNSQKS
# Outline: as §1
# FEV = target: T7, FEV (Homo sapiens, UniProt Q99581 1-238); details: protein: recombinant; tags: N-terminal GST; dsDNA, one strand shown
# T7 sequence: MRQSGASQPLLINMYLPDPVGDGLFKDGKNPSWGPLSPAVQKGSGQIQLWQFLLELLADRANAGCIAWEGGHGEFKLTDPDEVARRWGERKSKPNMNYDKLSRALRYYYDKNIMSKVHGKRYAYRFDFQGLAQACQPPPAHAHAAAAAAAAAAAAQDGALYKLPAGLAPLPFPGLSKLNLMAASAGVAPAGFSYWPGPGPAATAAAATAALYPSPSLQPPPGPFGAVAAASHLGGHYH
# Outline: as §1
# ETV5 = ETV5 (Homo sapiens, UniProt P41161 1-510); details: protein: recombinant; tags: N-terminal GST; dsDNA, one strand shown
# Outline: as §1
# HSF1 = HSF1 (Homo sapiens, UniProt Q00613 1-529); details: protein: recombinant; tags: N-terminal GST; chain copies: 3; dsDNA, one strand shown
# Outline: as §1
# SPIC = target: T8, SPIC (Homo sapiens, UniProt Q8N5J4 1-248); details: protein: recombinant; tags: N-terminal GST; dsDNA, one strand shown
# T8 sequence: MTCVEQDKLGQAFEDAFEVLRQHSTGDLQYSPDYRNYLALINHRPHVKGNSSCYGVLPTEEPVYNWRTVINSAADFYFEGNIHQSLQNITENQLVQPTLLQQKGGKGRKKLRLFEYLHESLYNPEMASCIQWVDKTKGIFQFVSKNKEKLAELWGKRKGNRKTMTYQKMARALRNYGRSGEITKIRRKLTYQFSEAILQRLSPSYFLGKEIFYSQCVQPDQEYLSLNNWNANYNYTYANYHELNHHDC
# Outline: as §1
# ELF4 = ELF4 (Homo sapiens, UniProt Q99607 1-663); details: protein: recombinant; tags: N-terminal GST; dsDNA, one strand shown
# Outline: as §1
# ELK4 = target: T9, ELK4 (Homo sapiens, UniProt P28324-2 1-405); details: protein: recombinant; tags: N-terminal GST; dsDNA, one strand shown
# T9 sequence: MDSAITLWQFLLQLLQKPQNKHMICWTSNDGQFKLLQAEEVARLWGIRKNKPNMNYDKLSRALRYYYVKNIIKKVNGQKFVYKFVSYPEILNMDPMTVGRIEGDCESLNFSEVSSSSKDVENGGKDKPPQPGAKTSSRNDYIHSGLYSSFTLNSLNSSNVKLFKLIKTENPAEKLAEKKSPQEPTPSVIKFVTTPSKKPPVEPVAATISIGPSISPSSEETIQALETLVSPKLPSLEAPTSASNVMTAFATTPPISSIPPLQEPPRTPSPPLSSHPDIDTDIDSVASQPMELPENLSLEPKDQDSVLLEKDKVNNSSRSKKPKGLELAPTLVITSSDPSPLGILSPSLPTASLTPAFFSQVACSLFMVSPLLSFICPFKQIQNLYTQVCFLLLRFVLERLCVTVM
# Outline: as §1
# ETV2 = target: T10, ETV2 (Homo sapiens, UniProt O00321 1-342); details: protein: recombinant; tags: N-terminal GST; dsDNA, one strand shown
# T10 sequence: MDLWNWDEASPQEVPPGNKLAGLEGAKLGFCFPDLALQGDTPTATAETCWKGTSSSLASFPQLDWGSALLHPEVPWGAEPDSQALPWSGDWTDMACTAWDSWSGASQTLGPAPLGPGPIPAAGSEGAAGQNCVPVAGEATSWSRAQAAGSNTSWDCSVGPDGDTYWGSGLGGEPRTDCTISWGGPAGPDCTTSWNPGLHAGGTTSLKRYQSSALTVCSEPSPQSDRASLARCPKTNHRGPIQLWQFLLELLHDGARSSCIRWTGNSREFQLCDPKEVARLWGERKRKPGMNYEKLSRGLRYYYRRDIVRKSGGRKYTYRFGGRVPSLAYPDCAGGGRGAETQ
# Outline: as §1
# ELF3 = target: T11, ELF3 (Homo sapiens, UniProt P78545 1-371); details: protein: recombinant; tags: N-terminal GST; dsDNA, one strand shown
# T11 sequence: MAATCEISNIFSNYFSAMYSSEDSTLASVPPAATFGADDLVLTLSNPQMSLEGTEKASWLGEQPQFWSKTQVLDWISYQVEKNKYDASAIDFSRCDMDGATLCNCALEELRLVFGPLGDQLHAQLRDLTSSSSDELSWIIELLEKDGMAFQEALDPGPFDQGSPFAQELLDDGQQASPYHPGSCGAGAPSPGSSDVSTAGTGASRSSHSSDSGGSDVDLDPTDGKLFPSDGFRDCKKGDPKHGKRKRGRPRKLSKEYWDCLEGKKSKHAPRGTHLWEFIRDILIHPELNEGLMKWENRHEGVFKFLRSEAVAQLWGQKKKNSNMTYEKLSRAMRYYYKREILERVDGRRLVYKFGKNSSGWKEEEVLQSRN
# Outline: as §1
# CRX = CRX (Homo sapiens, UniProt O43186 1-299); details: protein: recombinant; tags: N-terminal GST; dsDNA, one strand shown
# Outline: as §1
# ETV1 = ETV1 (Homo sapiens, UniProt P50549 1-477); details: protein: recombinant; tags: N-terminal GST; dsDNA, one strand shown
# Outline: as §1
# Sequence of CRX (O43186 whole entry): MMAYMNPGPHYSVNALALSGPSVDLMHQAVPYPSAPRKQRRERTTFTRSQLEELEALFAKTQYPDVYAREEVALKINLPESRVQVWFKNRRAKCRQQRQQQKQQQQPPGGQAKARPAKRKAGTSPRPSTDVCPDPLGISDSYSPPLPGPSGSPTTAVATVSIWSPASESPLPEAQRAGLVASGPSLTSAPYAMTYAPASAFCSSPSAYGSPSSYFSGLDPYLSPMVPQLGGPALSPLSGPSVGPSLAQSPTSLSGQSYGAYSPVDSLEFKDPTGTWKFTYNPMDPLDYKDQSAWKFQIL
# Sequence of ETV1 (P50549 whole entry): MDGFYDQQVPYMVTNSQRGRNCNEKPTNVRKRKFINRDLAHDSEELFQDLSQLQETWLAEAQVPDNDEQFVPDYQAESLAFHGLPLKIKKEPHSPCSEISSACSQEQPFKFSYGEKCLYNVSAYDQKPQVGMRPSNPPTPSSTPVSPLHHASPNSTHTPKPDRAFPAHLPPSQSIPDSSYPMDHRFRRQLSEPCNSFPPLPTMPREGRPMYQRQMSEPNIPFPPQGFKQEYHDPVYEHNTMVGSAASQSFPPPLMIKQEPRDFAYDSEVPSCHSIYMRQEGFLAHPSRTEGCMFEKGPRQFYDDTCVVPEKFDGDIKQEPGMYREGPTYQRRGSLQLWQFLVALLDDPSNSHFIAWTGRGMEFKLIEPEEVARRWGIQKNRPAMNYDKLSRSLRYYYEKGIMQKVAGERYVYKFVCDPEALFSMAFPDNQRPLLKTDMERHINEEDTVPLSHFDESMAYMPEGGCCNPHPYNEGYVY
# Sequence of ELF1 (P32519 whole entry): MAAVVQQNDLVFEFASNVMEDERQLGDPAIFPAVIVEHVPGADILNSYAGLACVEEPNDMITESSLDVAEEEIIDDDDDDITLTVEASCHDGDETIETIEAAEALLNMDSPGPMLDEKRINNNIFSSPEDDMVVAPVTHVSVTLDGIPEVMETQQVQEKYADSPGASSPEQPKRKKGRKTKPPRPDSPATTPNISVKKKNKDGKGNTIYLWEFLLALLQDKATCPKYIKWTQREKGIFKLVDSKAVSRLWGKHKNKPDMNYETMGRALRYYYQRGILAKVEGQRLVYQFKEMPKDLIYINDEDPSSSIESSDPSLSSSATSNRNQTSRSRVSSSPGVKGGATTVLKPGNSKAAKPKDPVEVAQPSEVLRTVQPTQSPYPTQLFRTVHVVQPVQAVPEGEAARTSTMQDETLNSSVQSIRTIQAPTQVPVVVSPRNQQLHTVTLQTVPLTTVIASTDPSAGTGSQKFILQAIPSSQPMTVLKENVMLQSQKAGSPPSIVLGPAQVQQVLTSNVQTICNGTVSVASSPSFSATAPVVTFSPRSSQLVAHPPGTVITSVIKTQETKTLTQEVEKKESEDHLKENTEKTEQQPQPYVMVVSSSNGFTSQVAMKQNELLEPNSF
# Sequence of SPIB (Q01892 whole entry): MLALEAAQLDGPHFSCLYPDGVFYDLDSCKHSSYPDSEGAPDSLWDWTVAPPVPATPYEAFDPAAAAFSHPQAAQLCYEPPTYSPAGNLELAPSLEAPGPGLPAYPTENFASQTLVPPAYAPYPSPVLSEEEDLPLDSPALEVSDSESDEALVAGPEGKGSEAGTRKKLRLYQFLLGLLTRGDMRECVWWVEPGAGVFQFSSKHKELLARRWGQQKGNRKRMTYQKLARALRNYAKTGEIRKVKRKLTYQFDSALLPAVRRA
# Sequence of ETV5 (P41161 whole entry): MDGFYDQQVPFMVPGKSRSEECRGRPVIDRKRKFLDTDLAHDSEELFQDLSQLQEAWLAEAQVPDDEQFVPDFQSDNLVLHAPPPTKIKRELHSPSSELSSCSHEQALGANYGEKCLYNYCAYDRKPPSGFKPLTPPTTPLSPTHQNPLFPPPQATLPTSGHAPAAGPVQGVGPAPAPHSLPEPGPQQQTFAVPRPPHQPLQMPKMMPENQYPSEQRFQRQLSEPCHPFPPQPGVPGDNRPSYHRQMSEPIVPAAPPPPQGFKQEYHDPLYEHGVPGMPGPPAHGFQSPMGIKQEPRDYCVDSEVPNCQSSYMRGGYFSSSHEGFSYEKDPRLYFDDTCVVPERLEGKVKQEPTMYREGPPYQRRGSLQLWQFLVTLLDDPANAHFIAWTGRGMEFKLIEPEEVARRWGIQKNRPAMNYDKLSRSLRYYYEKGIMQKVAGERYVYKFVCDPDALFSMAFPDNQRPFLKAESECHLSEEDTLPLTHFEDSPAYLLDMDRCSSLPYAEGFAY
# Sequence of HSF1 (Q00613 whole entry): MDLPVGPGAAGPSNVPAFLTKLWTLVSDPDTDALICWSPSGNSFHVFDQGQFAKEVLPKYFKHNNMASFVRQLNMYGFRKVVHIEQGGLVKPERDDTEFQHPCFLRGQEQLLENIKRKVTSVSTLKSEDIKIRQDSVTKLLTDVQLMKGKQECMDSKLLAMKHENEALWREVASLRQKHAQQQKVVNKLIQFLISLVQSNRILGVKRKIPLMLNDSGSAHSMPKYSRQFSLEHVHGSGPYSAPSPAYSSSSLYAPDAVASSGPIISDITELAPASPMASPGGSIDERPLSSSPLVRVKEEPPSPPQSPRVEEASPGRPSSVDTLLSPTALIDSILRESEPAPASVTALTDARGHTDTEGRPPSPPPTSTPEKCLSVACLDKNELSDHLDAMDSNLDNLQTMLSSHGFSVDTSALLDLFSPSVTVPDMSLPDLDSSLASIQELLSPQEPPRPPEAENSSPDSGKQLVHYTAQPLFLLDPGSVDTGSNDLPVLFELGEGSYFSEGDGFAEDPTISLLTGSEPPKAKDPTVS
# Sequence of ELF4 (Q99607 whole entry): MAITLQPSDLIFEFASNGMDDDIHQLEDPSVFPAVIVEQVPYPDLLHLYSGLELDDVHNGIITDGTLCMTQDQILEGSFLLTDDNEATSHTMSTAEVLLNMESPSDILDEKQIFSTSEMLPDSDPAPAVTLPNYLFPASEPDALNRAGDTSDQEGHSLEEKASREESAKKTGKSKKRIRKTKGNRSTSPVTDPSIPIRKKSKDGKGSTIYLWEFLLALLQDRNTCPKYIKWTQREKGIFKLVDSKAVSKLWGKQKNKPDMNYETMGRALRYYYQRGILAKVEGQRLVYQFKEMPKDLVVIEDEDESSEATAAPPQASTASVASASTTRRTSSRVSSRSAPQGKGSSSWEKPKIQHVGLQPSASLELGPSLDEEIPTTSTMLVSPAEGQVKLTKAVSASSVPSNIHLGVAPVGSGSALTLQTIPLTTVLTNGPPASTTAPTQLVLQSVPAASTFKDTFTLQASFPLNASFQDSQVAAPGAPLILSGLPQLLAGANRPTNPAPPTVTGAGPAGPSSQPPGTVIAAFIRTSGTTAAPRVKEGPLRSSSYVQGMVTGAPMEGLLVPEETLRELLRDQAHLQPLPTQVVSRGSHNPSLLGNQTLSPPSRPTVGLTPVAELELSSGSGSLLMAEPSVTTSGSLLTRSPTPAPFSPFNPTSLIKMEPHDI
sequence,measurement,setting,value
ATGGTT,binding signal,FLI1,"1.41 fold enrichment (6-mer frequency, TF over GST control)"
same,binding signal,ELK1,"1.28 fold enrichment (6-mer frequency, TF over GST control)"
same,binding signal,GABPA,"1.28 fold enrichment (6-mer frequency, TF over GST control)"
same,binding signal,ERG,"1.35 fold enrichment (6-mer frequency, TF over GST control)"
same,binding signal,ELF1,"1.39 fold enrichment (6-mer frequency, TF over GST control)"
same,binding signal,EHF,"1.28 fold enrichment (6-mer frequency, TF over GST control)"
same,binding signal,SPI1,"1.3 fold enrichment (6-mer frequency, TF over GST control)"
same,binding signal,SPIB,"1.3 fold enrichment (6-mer frequency, TF over GST control)"
same,binding signal,ELK3,"1.39 fold enrichment (6-mer frequency, TF over GST control)"
same,binding signal,FEV,"1.34 fold enrichment (6-mer frequency, TF over GST control)"
same,binding signal,ETV5,"1.31 fold enrichment (6-mer frequency, TF over GST control)"
same,binding signal,HSF1,"1.25 fold enrichment (6-mer frequency, TF over GST control)"
same,binding signal,SPIC,"1.33 fold enrichment (6-mer frequency, TF over GST control)"
same,binding signal,ELF4,"1.32 fold enrichment (6-mer frequency, TF over GST control)"
same,binding signal,ELK4,"1.42 fold enrichment (6-mer frequency, TF over GST control)"
same,binding signal,ETV2,"1.24 fold enrichment (6-mer frequency, TF over GST control)"
same,binding signal,ELF3,"1.38 fold enrichment (6-mer frequency, TF over GST control)"
same,binding signal,CRX,"1.17 fold enrichment (6-mer frequency, TF over GST control)"
same,binding signal,ETV1,"1.42 fold enrichment (6-mer frequency, TF over GST control)"

# Reference: PMC7862700, “An all-to-all approach to the identification of sequence-specific readers for epigenetic DNA modifications on cytosine”
